Assay results from article PMC5540273 (PLoS ONE, 2017).

Experiments:
Conditions in all cases: concentration: 1 μM, replicates: in singlicate; n = 1
HIPK4 = system: HIPK4
HPK1 = system: HPK1
HUNK = system: HUNK
ICK = system: ICK
IGF1R = system: IGF1R
IKK-alpha = system: T1, IKK-alpha
T1 construct: gene CHUK

IKK-beta = system: T2, IKK-beta
T2 construct: gene IKBKB

IKK-epsilon = system: T3, IKK-epsilon
T3 construct: gene IKBKE

INSRR = system: INSRR
INSR = system: INSR
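Also: KINOMEscan kinase panel screen.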

Compound | %Inh (HIPK4) | %Inh (HPK1) | %Inh (HUNK) | %Inh (ICK) | %Inh (IGF1R) | %Inh (IKK-alpha) | %Inh (IKK-beta) | %Inh (IKK-epsilon) | %Inh (INSRR) | %Inh (INSR)
c1ccc(-c2ccnc3[nH]ccc23)cc1 [SB-693578] | 0% | 48% | 2% | 13% | 14% | 47% | 64% | 0% | 0% | 5%
CNc1cc(-c2ccc3c(N)n[nH]c3c2)nc(N)n1 [GSK2224810] | 14% | 41% | 5% | 12% | 0% | 6% | 0% | 39% | 0% | 19%
CS(=O)(=O)CCNCc1nc(-c2ccc3ncnc(Nc4ccc5c(cnn5Cc5ccccc5)c4)c3c2)cs1.Cl.Cl [GW569716] | 0% | 32% | 28% | 2% | 19% | 38% | 8% | 0% | 0% | 0%
COC(=O)c1cccc(NC(=O)NC2CCN(c3ccnc(Nc4ccc(OC)cc4)n3)C2)c1 (centres unmarked) [GSK1379746] | 0% | 41% | 0% | 12% | 1% | 44% | 18% | 29% | 0% | 0%
O=c1cc(N2CCOCC2)nc2n(Cc3ccccc3F)ccn12 [GSK2297428] | 0% | 34% | 0% | 0% | 7% | 0% | 0% | 0% | 0% | 0%
